Screens as filed in PubChem.
Pol eta inh = inhibitors of human DNA polymerase eta; recombinant Pol eta, fluorescent DNA replication assay; Q9Y253; AID 588591; 390,000 tested, 1.2% active; Potency, µM (series often up to 114 µM), hits mostly inhibitors
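Pol eta at 10 nM preincubated with compounds 15 min at room temperature; reaction started with fluorescent substrate (50 nM final) and read kinetically at 0 and 10 min.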
Pol beta inh = blocks human DNA polymerase beta activity; P06746; Pol beta primer extension/strand displacement, fluorescence kinetic; Potency, µM (doses to about 114 µM), hits mostly inhibitors; 340,000 tested, 1.3% active; AID 485314
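Pol beta (10 nM) and compounds were preincubated 15 min at room temperature, then 50 nM substrate (final) started primer extension/strand displacement. Reads were taken at 0 and 10 min; concentration-response data were fitted to a four-parameter Hill equation.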
WRN helicase inh = WRN helicase (human) inhibition; 360,000 tested, 0.46% active; Potency, µM (titrated, usually from 114 µM), most hits filed as inhibitors; Q14191; WRN helicase unwinding, fluorescent forked duplex, kinetic; AID 651768; note: nearly all actives have a fitted effect of over 55% in size
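Enzyme (20 nM final) and test compound sit together 15 min at room temperature before substrate addition. Substrate is a single-forked duplex oligonucleotide (100 nM) labelled with fluorophore and quencher, with 2 mM ATP; helicase unwinding raises red fluorescence, read kinetically.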
POLK inh = blocks human DNA polymerase kappa activity; purified Pol kappa, fluorescent DNA synthesis assay, 10 min; Q9UBT6; 400,000 tested, 0.53% active; Potency, µM (doses to about 107 µM), actives largely listed as inhibitors
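Inhibition of 10 nM Pol kappa is measured by a fluorescent read-out at 0 and 10 min following addition of 50 nM substrate (final), with a 15-min room-temperature compound preincubation.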
Pol iota inh = DNA polymerase iota (human) inhibition. Q9UNA4. Pol iota fluorescent replication assay, 10 min. Potency, µM (highest dose often 115 µM), most hits filed as inhibitors. 390,000 tested, 1% active. AID 588590
Target sequence (Q9UNA4 whole entry, looked up): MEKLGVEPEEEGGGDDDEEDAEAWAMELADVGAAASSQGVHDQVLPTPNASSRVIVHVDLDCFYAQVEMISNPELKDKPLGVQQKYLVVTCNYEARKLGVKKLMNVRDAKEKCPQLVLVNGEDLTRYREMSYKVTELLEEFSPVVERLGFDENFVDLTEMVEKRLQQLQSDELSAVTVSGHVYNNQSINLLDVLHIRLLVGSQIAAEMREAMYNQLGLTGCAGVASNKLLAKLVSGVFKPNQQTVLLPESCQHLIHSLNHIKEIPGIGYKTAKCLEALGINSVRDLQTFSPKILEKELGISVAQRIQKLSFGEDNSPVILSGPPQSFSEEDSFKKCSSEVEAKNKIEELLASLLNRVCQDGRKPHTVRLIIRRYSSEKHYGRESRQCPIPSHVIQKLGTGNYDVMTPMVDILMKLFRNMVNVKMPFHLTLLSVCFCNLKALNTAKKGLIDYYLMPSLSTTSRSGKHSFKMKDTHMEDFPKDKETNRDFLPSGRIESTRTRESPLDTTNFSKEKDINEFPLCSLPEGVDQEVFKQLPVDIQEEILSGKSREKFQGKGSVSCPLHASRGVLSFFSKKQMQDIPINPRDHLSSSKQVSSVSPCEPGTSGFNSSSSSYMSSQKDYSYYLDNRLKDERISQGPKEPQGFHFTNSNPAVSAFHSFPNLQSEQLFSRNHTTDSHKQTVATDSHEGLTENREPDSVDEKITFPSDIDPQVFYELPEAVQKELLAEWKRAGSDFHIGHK
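Pol iota at 10 nM preincubated 15 min with compounds at room temperature; reaction started with fluorescent substrate, 50 nM final. Fluorescence read kinetically at 0 and 10 min; buffer-only wells as negative control.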
FEN1 inhibitor = human FEN1 inhibition; 390,000 tested, 0.35% active; P39748; Recombinant FEN1 flap cleavage, fluorescence, 15 min; AID 588795; Potency, µM (titrated, usually from 114 µM), actives largely listed as inhibitors; note: nearly all actives have a fitted effect of over 65% in size
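Compounds are tested as a concentration series against 10 nM FEN1; after a 15 min room-temperature preincubation, 50 nM substrate starts cleavage, with plate reads at 0 and 15 min. Normalized responses are fitted by a Hill equation.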
Large screens that a line does not name were inactive; ! = not confirmed by another sample. Hits are enriched below; roughly 2.4% of the tested compounds scored in any of these assays. Calls come from the whole dose curve; as a rule, active = well fitted curve in the direction sought with a large enough effect; inconclusive = small, poorly fitted or top-dose-only effect, or another doubt; inactive = no such curve, though single readings can be large; an effect the other way counts as inactive or inconclusive.

COc1ccc(NC(=S)NC(=O)/C=C/c2ccco2)c(OC)c1	none
O=C(CSc1nc(O)cc(=O)n1-c1ccccc1)NCc1ccccc1	Pol iota inh 40µM
CN(CC(=O)Nc1c(Cl)cccc1Cl)CC(=O)N1CCc2ccccc21	none (no result: Pol beta inh, POLK inh, Pol iota inh, FEN1 inhibitor)
CCN1C(=O)/C(=C\c2ccc(-c3cccc(C(=O)OC)c3)o2)SC1=Nc1ccc(C(=O)O)cc1	none (no result: Pol eta inh, WRN helicase inh, POLK inh, Pol iota inh, FEN1 inhibitor)
O=C(C#Cc1ccccc1)c1ccc([N+](=O)[O-])cc1	WRN helicase inh 32µM
O=C(NCCc1ccc(Cl)cc1)C1COc2ccccc2O1 (configuration not stated)	Pol iota inh 50µM
CC(=O)c1c(CC(=O)O)[nH]n(-c2nc3ccccc3s2)c1=O	Pol eta inh 50µM, Pol beta inh 32µM, WRN helicase inh inconclusive, POLK inh inconclusive, Pol iota inh inconclusive
CCOC(=O)c1cc(-c2ccc(N3CCOCC3)cc2)nn1-c1ccccc1	none
COc1ccc(CC(=O)Nc2cccc(-c3ccc4nnc(C)n4n3)c2)cc1	none
Cc1ccc(-n2ncc(C(=O)NCCc3ccccc3)c2C2CCN(C(=O)OC(C)(C)C)CC2)c(C)c1	Pol beta inh inconclusive (no result: WRN helicase inh)
COC(=O)CCC(=O)OC1(C)C(=O)C2=CN(CC3CC3)C(c3ccc(OC)cc3)=CC2=C(Br)C1=O (configuration not stated)	Pol eta inh 79.4µM, Pol iota inh inconclusive
CC1CCN(c2c(NCc3ccc(C(=O)NCCc4ccc(Cl)cc4)cc3)c(=O)c2=O)CC1	Pol beta inh 32µM, Pol iota inh inconclusive
COc1ccc(/C=N\NC(=O)c2ccc(=O)[nH]n2)cc1O	Pol beta inh 12.6µM, POLK inh inconclusive, Pol iota inh 31.6µM
COc1cccc(C2CC(c3ccccc3)=NN2S(=O)(=O)c2ccc(C)cc2)c1OC (configuration not stated)	Pol eta inh inconclusive, Pol beta inh 50.1µM, WRN helicase inh inconclusive
Cc1ccc(CNC(=O)c2cc(S(=O)(=O)N3CCCC(C)C3)cn2C)cc1 (configuration not stated)	none (no result: WRN helicase inh)
O=C(N=NC(=O)c1ccco1)c1ccc2c(O)n(N3C(=O)c4ccccc4C3=O)c(O)c2c1	Pol eta inh inconclusive, Pol beta inh 44.7µM
Cc1ccc(NC(=S)NC(=O)/C=C/c2ccco2)c(O)c1	Pol eta inh inconclusive, Pol beta inh 18µM, POLK inh inconclusive, Pol iota inh inconclusive
CCc1ccc(C2CC(=O)N3CN(c4ccccc4)CSC3=C2C#N)cc1 (configuration not stated)	Pol beta inh 40µM, Pol iota inh inconclusive, FEN1 inhibitor inconclusive
C[N+]1(C)[C@@H]2CC(OC(=O)C(O)(c3cccs3)c3cccs3)C[C@H]1[C@@H]1O[C@@H]12 (some centres not stated)	none (no result: Pol eta inh, Pol beta inh, WRN helicase inh, Pol iota inh, FEN1 inhibitor)
CCOC1CCCC(n2cnc3c(=S)nc[nH]c32)O1 (configuration not stated)	Pol eta inh 17.8µM, Pol iota inh inconclusive (no result: Pol beta inh)
Cc1ccc(NC(=O)Nc2cnc3ccccc3c2)cc1	Pol beta inh 20µM
CCOC(=O)C1CCCN(C(=O)c2ccc3c(c2)N(Cc2ccccc2F)C(=O)c2ccccc2S3=O)C1 (configuration not stated)	Pol eta inh inconclusive (no result: WRN helicase inh)
CCCc1ccc(O)c(N=Cc2cc(Br)cc(OCC)c2O)c1	Pol beta inh 20µM, WRN helicase inh inconclusive, Pol iota inh inconclusive
CCN(c1ccc(C)cc1C)S(=O)(=O)c1nnc(NC(=O)C(C)C)s1	none
CC1CCCC(NC(=O)COC(=O)/C=C/c2ccco2)C1C (configuration not stated)	Pol iota inh 71µM (no result: Pol beta inh)
COc1cc(C(=O)/C=C/Nc2ccc(NC(C)=O)cc2)cc(OC)c1OC	Pol beta inh 71µM
CCCCC1=CC2=CC(=O)C(C)(OC(=O)c3cnc4ccccc4n3)C(=O)C2=CO1 (configuration not stated)	Pol beta inh 50µM (no result: Pol eta inh, WRN helicase inh, POLK inh, Pol iota inh, FEN1 inhibitor)
O=C(O)Cc1ccc(NC(=O)COc2ccc3ccccc3c2)cc1	none
CCN(CC)c1ccc(/C=C(\C#N)C(=O)NCc2ccco2)cc1	none (no result: Pol eta inh, WRN helicase inh, POLK inh, Pol iota inh, FEN1 inhibitor)
O=C(OCc1cn([C@@H]2C[C@H](c3ccccc3)N(C(=O)c3cccs3)C[C@H]2O)nn1)c1ccccc1	none (no result: Pol beta inh, POLK inh, Pol iota inh, FEN1 inhibitor)
O=C1CCC(C(=O)N(CCO)Cc2ccccc2)CN1CCc1cccc(F)c1 (configuration not stated)	none (no result: Pol beta inh, POLK inh, Pol iota inh, FEN1 inhibitor)
COCCNC(=O)C1(C)CCN(C(=O)c2cc(C)n(C(C)(C)C)n2)C1 (configuration not stated)	none (no result: Pol eta inh, Pol beta inh, POLK inh, Pol iota inh, FEN1 inhibitor)
Cc1ccc2oc(-c3cccc(NC(=S)NC(=O)/C=C/c4ccco4)c3)nc2c1	Pol eta inh 13µM, Pol beta inh 45µM, WRN helicase inh inconclusive, POLK inh inconclusive, Pol iota inh inconclusive
COc1ccc(NC(=O)CN(C)C(=O)c2cc(-c3ccccc3)nc3ccccc23)cc1	none (no result: Pol beta inh)
c1ccc2c(c1)OCC(c1nn3c(Cn4nnc5ccccc54)nnc3s1)O2 (configuration not stated)	Pol eta inh inconclusive, Pol beta inh inconclusive, POLK inh inconclusive, Pol iota inh 50µM
CCN(CC)c1ccc2c(C)c(Cl)c(=O)oc2c1	none
O=S(=O)(Nc1nc2n(n1)C(c1ccc(F)cc1)C=C(c1ccc(Cl)cc1)N2)c1ccccc1 (configuration not stated)	Pol eta inh 89µM (no result: WRN helicase inh)
CCCn1c(=O)c2ccccc2n2c(SCCNCCO)nnc12	Pol beta inh 0.16µM
O=C(O)c1ccc(S(=O)(=O)N(CCc2ccccc2)Cc2ccc(Cl)cc2)cc1	Pol beta inh 50µM
Cc1ccccc1NS(=O)(=O)c1ccc(C(=O)N(C)CC(=O)Nc2ccccc2Br)cc1	none (no result: Pol beta inh)
CCC(=O)Nc1cccc(NC(C)=O)c1	Pol beta inh 22µM (no result: Pol eta inh, WRN helicase inh, POLK inh, Pol iota inh, FEN1 inhibitor)
COCc1cc(C)nc(OCC(=O)N/N=C/c2ccc(-c3cc([N+](=O)[O-])ccc3C)o2)c1C#N	Pol eta inh inconclusive
CCOC(=O)c1cnc2cc(C(F)(F)F)ccc2c1N1CCN(c2ccc(F)cc2)CC1	none (no result: WRN helicase inh)
CCCCn1c(NS(=O)(=O)c2ccc(C)cc2)c(S(=O)(=O)c2ccccc2)c2nc3ccccc3nc21	Pol iota inh 10µM
CCOc1ccc(C(=O)N/N=C/c2cc([N+](=O)[O-])cs2)cc1	Pol beta inh 14µM, Pol iota inh 35µM
Cc1cccc(CSc2nnc3[nH]c(=O)cc(-c4ccccc4)n23)c1	none (no result: WRN helicase inh)
O=C(O)CN1C(=O)/C(=C\c2ccc(OC(=O)c3ccco3)cc2)SC1=S	Pol iota inh inconclusive
C[n+]1cc2c3c(ccc2c2ccc4cc5c(cc4c21)OCO5)OCO3	Pol eta inh inconclusive, Pol beta inh 7.94µM, Pol iota inh 28.2µM, FEN1 inhibitor 11.2µM (no result: WRN helicase inh)
O=C(COC(=O)c1ccc(NS(=O)(=O)c2cccs2)cc1)NCc1ccco1	Pol eta inh 3.98µM, Pol beta inh inconclusive, WRN helicase inh 44.7µM, POLK inh 31.6µM, Pol iota inh 8.91µM, FEN1 inhibitor 44.7µM
COC(=O)c1ccccc1NC(=O)COC(=O)/C=C/c1ccco1	Pol beta inh inconclusive
